Structures are written as SMILES. Values joined by “and” are separate entries in the source; they are usually repeats but may differ in a detail not shown here. Identical values can stand only once. The campaign covered roughly 16,000 compounds. About 2,600 (16%) were called active. Roughly 20% stayed inconclusive and do not appear here. The call rests on the fitted dose curve; in most records, active means well fitted curve in the direction sought with a large enough effect; inconclusive means small, poorly fitted or top-dose-only effect, or effect the other way; inactive means no such curve, though single readings can be large or run the other way. Only a selection was taken, and actives are over-represented in it overall. Some structures have more than one record in an assay (separate samples or runs), and their calls can disagree.
On the % scale 0 is the no-effect control and ±100 the full control effect.

Cytochrome P450 2D6 (Homo sapiens), sequence (P10635 whole entry, looked up): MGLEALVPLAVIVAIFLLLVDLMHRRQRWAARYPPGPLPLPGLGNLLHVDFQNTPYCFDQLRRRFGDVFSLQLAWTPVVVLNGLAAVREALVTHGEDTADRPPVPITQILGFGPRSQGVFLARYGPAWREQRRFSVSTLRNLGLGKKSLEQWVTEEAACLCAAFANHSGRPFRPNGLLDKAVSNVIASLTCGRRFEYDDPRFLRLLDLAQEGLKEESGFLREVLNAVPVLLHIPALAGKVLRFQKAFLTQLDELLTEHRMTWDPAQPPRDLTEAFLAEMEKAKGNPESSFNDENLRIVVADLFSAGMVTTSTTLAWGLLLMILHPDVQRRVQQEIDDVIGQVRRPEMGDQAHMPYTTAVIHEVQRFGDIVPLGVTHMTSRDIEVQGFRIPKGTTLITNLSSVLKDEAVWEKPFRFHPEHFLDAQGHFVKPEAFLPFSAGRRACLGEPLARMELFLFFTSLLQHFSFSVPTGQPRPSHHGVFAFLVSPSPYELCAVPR

The test concerns the target Cytochrome P450 2D6 (Homo sapiens) (UniProt P10635). As to the kind of experiment: Cytochrome panel assay with activity outcomes. Particulars: recombinant CYP, pro-luciferin dealkylation, luminescence, p450-cyp2d6; series mostly up to 57.1 µM; activity, negative = inhibition: at the top concentration.
For the compound `COC(=O)[C@@H]1[C@@H]2C[C@H]3c4[nH]c5cc(OC)ccc5c4CCN3C[C@@H]2C[C@H](OC(=O)/C=C\c2cc(OC)c(OC)c(OC)c2)[C@H]1OC`, the “activity, negative = inhibition” value is -13.1% [at 25.6 µM] (inactive).
Turning to `NC(N)=Nc1ccc2[nH]c3c(c2c1)C[C@]1(O)[C@@H]2Cc4ccc(O)c5c4[C@]1(CCN2CC1CC1)[C@@H]3O5`, the AC50 entry is “inactive”.
As to `CCN1C[C@]2(COC)CC[C@H](O)[C@@]34[C@@H]5C[C@H]6[C@@H](OC)[C@H]5[C@](O)(C[C@@H]6OC)[C@@](O)([C@@H](OC)[C@H]23)[C@@H]14`, the activity, negative = inhibition was 11.1% [at 25.6 µM] (inactive).
Still for that read-out and setting: with `CCOC(=O)c1c(NC(=O)C(c2ccccc2)c2ccccc2)sc2c1C1CCN2CC1` the figure was 6.8% (inactive).
Turning to `CC(C)C[C@H]1C(=O)N2CCC[C@@H]2[C@]2(O)O[C@](NC(=O)[C@@H]3C=C4c5cccc6[nH]c(Br)c(c56)C[C@H]4N(C)C3)(C(C)C)C(=O)N12`, the “activity, negative = inhibition” value was -2.92% (inactive).
By AC50 is commonly meant the midpoint of the concentration-response curve, whichever way the signal moves. `COCCCN1Cc2ccccc2C1=N`: the AC50 was 12.6 µM (active).
Consider `C[C@@]12CC[C@H](O[C@@H]3O[C@H](CO)[C@@H](O)[C@H](O)[C@@H]3O)C[C@@H]1CC[C@H]1[C@H]2CC[C@@]2(C)[C@@H](C3=CCOC3=O)CC[C@]12O`, for which the activity, negative = inhibition was -0.449% [at 11.4 µM] (inactive).
In the case of `COc1ccc(C[C@H]2NC[C@H](O)[C@@H]2OC(C)=O)cc1`, the AC50 is 7.94 µM (active).
With `C=CCN1C[C@@H](C)N([C@H](c2ccc(C(=O)N(CC)CC)cc2)c2cccc(OC)c2)C[C@H]1C`, the AC50 was 31.6 µM (active).
Consider `CC(=O)[C@@H]1CC[C@@H]2[C@@H]3CCC4=CC(=O)CC[C@@]4(C)[C@H]3CC[C@]21C`, for which the “activity, negative = inhibition” value is -11.4% [at 25.6 µM] (inactive).
For the compound `O=[N+]([O-])c1cc([As](=O)(O)O)ccc1O`, the activity, negative = inhibition was -1.12% [at 25.6 µM] (inactive).
On to `C[C@H](CCC(=O)O)[C@H]1CC[C@]2(C)[C@@H]3C(=O)C[C@H]4C(C)(C)[C@@H](O)CC[C@]4(C)[C@H]3C(=O)C[C@@]12C`, for which the “activity, negative = inhibition” value was -4.73% [at 11.4 µM] (inactive).
With `Cn1c[n+](C)cc1C(O)c1ccccc1` (stereo not given), the “activity, negative = inhibition” value was -5.07% (inactive).
Consider `COc1ccccc1CN1CCCC2(CCN(C(=O)Oc3ccccc3)CC2)C1`, for which the AC50 is 3.98 µM (active).
`CCN(CC)CCO[C@H]1CC[C@@]2(C)C(=CC[C@@H]3[C@H]2CC[C@]2(C)C(=O)CC[C@H]32)C1`: the AC50 was 0.0794 µM (active).
For `O=C1NC(=S)NC(=O)C1=Cc1cccc2cc3ccccc3cc12`, the activity, negative = inhibition is -0.164% [at 11.4 µM] (inactive).
As to `O=C(O)[C@H]1C[C@@H]1[C@H](NP(=O)(c1ccccc1)c1ccccc1)c1ccccc1`, the “activity, negative = inhibition” value was 10.1% (inactive).
With `CC1=C2[C@@H]3OC(=O)[C@@H](C)[C@@H]3CC[C@]2(C)C=CC1=O`, the “activity, negative = inhibition” value is -7.67% [at 25.6 µM] (inactive).
`CCCN(CCC)[C@@H]1CCc2cccc(O)c2C1`: the AC50 was 3.16 µM (active) and inactive and 794 nM (active).
Turning to `O=C(c1ccccc1)[C@H]1[C@H](c2ccccc2[N+](=O)[O-])N1C1CCCCC1` (stereo not given in full), the activity, negative = inhibition is -1.09% [at 11.4 µM] (inactive).
Turning to `Cc1cc(NC(=O)CCC(=O)N2CCC3(CC2)OCCO3)no1`, the “activity, negative = inhibition” value is 4.64% (inactive).
For `CCn1cnc2c(Nc3cccc(Cl)c3)nc(N[C@@H]3CCCC[C@H]3N)nc21`, the AC50 is 25.1 µM (active).
As to `COc1ccc2c(c1OC)C(=O)O[C@H]2[C@H]1c2cc3c(cc2CCN1C)OCO3`, the AC50 entry was “inactive”.
As to `CCCN(CCC)[C@H]1CCc2c(F)ccc(O)c2C1`, the concentration at half-maximal activity (AC50) was 631 nM (active) and 1.58 µM (active).
On to `Cc1ccccc1-c1cncnc1NCCc1cnc[nH]1`, for which the AC50 is 12.6 µM (active).
For `O=C(O)CP(=O)(O)c1ccc(Cl)cc1`, the “activity, negative = inhibition” value was 9.45% (inactive).
Take `CC(=O)OCC1=C(C(=O)[O-])N2C(=O)[C@@H](NC(=O)CCC[C@@H](N)C(=O)[O-])[C@@H]2SC1.[Zn+2]`: the “activity, negative = inhibition” value is 1.63% (inactive).
On to `Cn1ccnc1`, for which the “activity, negative = inhibition” value was 7.17% (inactive).
As to `COCCCn1c(N)c(C(=O)Nc2sc3c(c2C(=O)OC)CCCC3)c2nc3ccccc3nc21`, the “activity, negative = inhibition” value is 6.62% (inactive).
As to `c1cc(CN2CCCCC2)cc(OCCCNc2nc3ccccc3s2)c1`, the “activity, negative = inhibition” value was 4.28% (inactive).
Turning to `CN(C)C(=O)Oc1ccc[n+](C)c1`, the “activity, negative = inhibition” value is 11.3% (inactive).
Consider `C[C@H]1CC[C@@]2(NC1)O[C@@H]1C[C@H]3[C@@H]4CC=C5C[C@@H](O)CC[C@]5(C)[C@@H]4CC[C@]3(C)[C@@H]1[C@@H]2C`, for which the activity, negative = inhibition is 2.22% [at 25.6 µM] (inactive).
Take `CC(=O)c1c(O)c(C)c(O)c(Cc2c(O)c3c(c(C(=O)/C=C\c4ccccc4)c2O)OC(C)(C)C=C3)c1O`: the AC50 result was “inactive”.
As for `CC(=O)Nc1ccccc1C(=O)OCC(=O)c1ccc2ccccc2c1`, the “activity, negative = inhibition” value is 29.5% (inactive).
Consider `O=P(O)(O)c1ccccc1` (tested in a mixture with another compound), for which the activity, negative = inhibition was 15.2% [at 11.4 µM] (inactive).
Turning to `NC(N)=NCCC[C@H](N)C(=O)O`, the “activity, negative = inhibition” value was 8.61% (inactive).
On to `COc1ccc2c(c1)[C@]13CCCC[C@@H]1[C@H](C2)N(C)CC3`, for which the AC50 is 2.51 µM (active).
With `Clc1cccc(N2CCNCC2)c1`, the AC50 is 25.1 µM (active) and 3.98 µM (active).
Same read-out and setting: with `CC(C(=O)c1c[nH]c2ccccc12)N1CCSCC1` (stereo not given) the figure was 6.31 µM (active); with `Cc1nc(-c2ccc(-c3ccc(C(=O)N4CCc5cc6c(cc54)C4(CCN(C)CC4)CO6)cc3)c(C)c2)no1`, 31.6 µM (active); with `O[C@@H]1[C@@H]2c3cc4c(cc3CN3CCC(=C[C@@H]1O)[C@H]23)OCO4`, 3.98 µM (active).
As for `CS(=O)(=O)O[C@H]1CN2CCC1CC2`, the activity, negative = inhibition is 2.87% [at 11.4 µM] (inactive).
The same measure, in the same setting: with `CC1(C)[C@@H]2CC[C@]1(C)CN(CCC[N+](C)(C)C)C2` the figure was 2.02% [at 11.4 µM] (inactive).
For the compound `CCCCCCCCCCCCCC(=O)O[C@H]1[C@@H](C)[C@@]2(O)[C@@H](C=C(CO)C[C@]3(O)C(=O)C(C)=C[C@@H]23)C2C(C)(C)[C@]21OC(C)=O` (stereo not given in full), the “activity, negative = inhibition” value is -9.86% (inactive).
Turning to `O=C(Cn1ncc2ccsc2c1=O)N1CCC2(CC1)OCCO2`, the AC50 entry was “inactive”.

Values taken from PubChem BioAssay AID1851 (National Center for Advancing Translational Sciences (NCATS), 2009).
